Data on nine molecules can be found in PubChem BioAssay (NCI).

A short description of experiment [1]: NCI Yeast Anticancer Drug Screen. Data for the rad50 strain (AID 155).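 Note: 0% = growth of vehicle-only cultures of the same strain.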 The conditions noted are these: S. cerevisiae rad50 strain growth inhibition, stronger effect = higher value. The method in brief: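 Genetically altered yeast (DNA repair pathway); compound treatment; growth inhibition vs vehicle ctrl.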
Experiment [2] in a line: NCI Yeast Anticancer Drug Screen. Data for the mec2-1 strain (AID 157). Conditions: S. cerevisiae mec2-1 strain, stronger effect = higher value. The method in brief:
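Strain: mec2-1 (DNA repair/cell cycle alteration). Compound exposure, then growth measured; inhibition expressed relative to vehicle.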

The nature of experiment [3]: NCI Yeast Anticancer Drug Screen. Data for the sgs1 mgt1 strain (AID 161).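 Note: 0% = growth of cultures given vehicle only.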 The conditions noted are these: S. cerevisiae sgs1 mgt1 strain, stronger effect = higher value. The method in brief:
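Test agents were incubated with a DNA-repair-mutant yeast strain. Growth was then read and compared against vehicle-treated controls.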

Experiment [4] in a line: NCI Yeast Anticancer Drug Screen. Data for the cln2 rad14 strain (AID 165).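 Note: 0% = growth equal to vehicle treated cultures.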 The conditions noted are these: S. cerevisiae cln2 rad14 strain, stronger effect = higher value. The method in brief:
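Compounds are applied to the cln2 rad14 yeast strain, and growth is then compared with that of vehicle-treated cultures to give inhibition.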

The nature of experiment [5]: NCI Yeast Anticancer Drug Screen. Data for the bub3 strain (AID 167). Conditions: S. cerevisiae bub3 mutant strain, stronger effect = higher value. The method in brief: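 Yeast carrying a defined mutation is treated with each compound, and growth is compared with that of vehicle-exposed cells to give inhibition.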
The nature of experiment [6]: NCI Yeast Anticancer Drug Screen. Data for the mlh1 rad18 strain (AID 175). The conditions noted are these: S. cerevisiae mlh1 rad18 strain growth inhibition, stronger effect = higher value. The method in brief:
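Read-out is yeast growth inhibition, calculated against vehicle-only controls. The compound was applied to a strain engineered with DNA damage repair alterations.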

The mark [7] stands for this setting: at 5.0 µM (retest, dose inferred, filed as 0.5).
Where [8] appears, read: at 50.0 µM (retest, dose inferred, filed as 5.0).

Molecules are shown by their SMILES. About 79,000 compounds went through this panel and 15% of them were active in at least one assay; those are over-represented in the sample as a whole. Values without a mark were called inactive. Activity calls are given as the source filed them. Cut-off read from the data, not from the text of the source: active = growth inhibition above about 70%; inactive = the rest.

Consider `O=C(OCC(CCl)OC(=O)C(Cl)(Cl)Cl)C(Cl)(Cl)Cl` (configuration not stated), for which the growth inhibition in experiment [1] (setting [7]) was 2%; in experiment [1] (setting [8]) it was -5%; in experiment [1] (at 50.0 µM), 52.2%; in experiment [2] (setting [7]), 12%; in experiment [2] (setting [8]), 16%; in experiment [2] (at 50.0 µM) it was 46.4%. Also, the growth inhibition in experiment [3] (setting [7]) was -31%; in experiment [3] (setting [8]), -16%; in experiment [3] (at 50.0 µM), 67%; in experiment [4] (setting [7]), 2%; in experiment [4] (setting [8]) it was 0%; in experiment [4] (at 50.0 µM) it was 78.5% (active). Also, the growth inhibition is 1% in experiment [5] (setting [7]); -4% in experiment [5] (setting [8]); 55.3% in experiment [5] (at 50.0 µM); -30% in experiment [6] (setting [7]); -53% in experiment [6] (setting [8]); 54.8% in experiment [6] (at 50.0 µM).

Turning to `NC(=O)c1cc([N+](=O)[O-])c(Cl)c([N+](=O)[O-])c1Cl`, the growth inhibition is 34% in experiment [1] (setting [7]); 65% in experiment [1] (setting [8]); 88.9% (active) in experiment [1] (at 50.0 µM); 41% in experiment [2] (setting [7]); 78% (active) in experiment [2] (setting [8]); 86.7% (active) in experiment [2] (at 50.0 µM). For the same molecule, the growth inhibition in experiment [3] (setting [7]) was 83% (active); in experiment [3] (setting [8]), 98% (active); in experiment [3] (at 50.0 µM), 91.5% (active); in experiment [4] (setting [7]), 91% (active); in experiment [4] (setting [8]) it was 100% (active); in experiment [4] (at 50.0 µM), 90.3% (active). In addition, the growth inhibition in experiment [5] (setting [7]) was 66%; in experiment [5] (setting [8]), 97% (active); in experiment [5] (at 50.0 µM), 88.2% (active); in experiment [6] (setting [7]), 39%; in experiment [6] (setting [8]), 61%; in experiment [6] (at 50.0 µM), 88.3% (active).

Turning to `COC1CC(OC2C(C)OC(OC3C(C)OC(OC4CCC5(C)C(=CCC6(O)C5CC(OC(=O)c5ccc(O)cc5)C5(C)C(O)(C(C)=O)CCC65O)C4)CC3OC)CC2OC)OC(C)C1O` (configuration not stated) (tested in a mixture with another compound), the growth inhibition in experiment [1] (setting [7]) was 1%; in experiment [1] (setting [8]), 68%; in experiment [1] (at 50.0 µM), 45.9%; in experiment [2] (setting [7]), 8%; in experiment [2] (setting [8]), 82% (active); in experiment [2] (at 50.0 µM), 39.1%. For the same molecule, the growth inhibition is 1% in experiment [3] (setting [7]); 89% (active) in experiment [3] (setting [8]); 68.7% in experiment [3] (at 50.0 µM); -7% in experiment [4] (setting [7]); 49% in experiment [4] (setting [8]); 48.6% in experiment [4] (at 50.0 µM). In addition, the growth inhibition in experiment [5] (setting [7]) is 6%; in experiment [5] (setting [8]) it was 74% (active); in experiment [5] (at 50.0 µM) it was 60.5%; in experiment [6] (setting [7]), -3%; in experiment [6] (setting [8]), 83% (active); in experiment [6] (at 50.0 µM), 55.1%.

As to `C[C@]12CC[C@H]3[C@@H](CCC4=CC(=O)CC[C@@H]43)[C@@H]1CC[C@@H]2OC(=O)N(CCCl)N=O`, the growth inhibition was 44% in experiment [1] (setting [7]); 95% (active) in experiment [1] (setting [8]); 84.8% (active) in experiment [1] (at 50.0 µM); 43% in experiment [2] (setting [7]); 97% (active) in experiment [2] (setting [8]); 85.3% (active) in experiment [2] (at 50.0 µM). Moreover, the growth inhibition is 67% in experiment [3] (setting [7]); 97% (active) in experiment [3] (setting [8]); 83.2% (active) in experiment [3] (at 50.0 µM); 68% in experiment [4] (setting [7]); 96% (active) in experiment [4] (setting [8]); 79% (active) in experiment [4] (at 50.0 µM). Besides, the growth inhibition in experiment [5] (setting [7]) is 72% (active); in experiment [5] (setting [8]), 96% (active); in experiment [5] (at 50.0 µM) it was 85.7% (active); in experiment [6] (setting [7]), 39%; in experiment [6] (setting [8]), 94% (active); in experiment [6] (at 50.0 µM), 85% (active).

Regarding `C1CN1[PH+](N1CC1)N1CC1.C1CN1[PH+](N1CC1)N1CC1.[I][Pt][I]`, the growth inhibition is 2% in experiment [1] (setting [7]); 20% in experiment [1] (setting [8]); 66.5% in experiment [1] (at 50.0 µM); 0% in experiment [2] (setting [7]); 20% in experiment [2] (setting [8]); 14.8% in experiment [2] (at 50.0 µM). Also, the growth inhibition was 2% in experiment [3] (setting [7]); 30% in experiment [3] (setting [8]); 59.8% in experiment [3] (at 50.0 µM); 1% in experiment [4] (setting [7]); 14% in experiment [4] (setting [8]); 21.8% in experiment [4] (at 50.0 µM). For the same molecule, the growth inhibition in experiment [5] (setting [7]) is 2%; in experiment [5] (setting [8]), 21%; in experiment [5] (at 50.0 µM), 22.7%; in experiment [6] (setting [7]), 5%; in experiment [6] (setting [8]) it was 44%; in experiment [6] (at 50.0 µM), 73.8% (active).

Consider `Nc1cc2[nH]cnc2c([Se])n1`, for which the growth inhibition in experiment [1] (setting [7]) is -155%; in experiment [1] (setting [8]), -6%; in experiment [1] (at 50.0 µM), 56%; in experiment [2] (setting [7]), -39%; in experiment [2] (setting [8]), -11%; in experiment [2] (at 50.0 µM), 62.9%. In addition, the growth inhibition in experiment [3] (setting [7]) is -54%; in experiment [3] (setting [8]) it was 19%; in experiment [3] (at 50.0 µM) it was 48%; in experiment [4] (setting [7]), -60%; in experiment [4] (setting [8]), -33%; in experiment [4] (at 50.0 µM), 7.45%. Also, the growth inhibition is -75% in experiment [5] (setting [7]); 21% in experiment [5] (setting [8]); 57.5% in experiment [5] (at 50.0 µM); -141% in experiment [6] (setting [7]); -29% in experiment [6] (setting [8]); 83.8% (active) in experiment [6] (at 50.0 µM).

For `COc1cc(C2c3[nH]c4ccccc4c3[C@@H](Nc3ccc(C#N)cc3)[C@H]3COC(=O)N23)cc(OC)c1O` (some centres not stated), the growth inhibition is 19% in experiment [1] (setting [7]); 95% (active) in experiment [1] (setting [8]); 73.8% (active) in experiment [1] (at 50.0 µM); 21% in experiment [2] (setting [7]); 91% (active) in experiment [2] (setting [8]); 77.3% (active) in experiment [2] (at 50.0 µM). Besides, the growth inhibition in experiment [3] (setting [7]) was -15%; in experiment [3] (setting [8]), 61%; in experiment [3] (at 50.0 µM), 58.8%; in experiment [4] (setting [7]) it was -3%; in experiment [4] (setting [8]), 57%; in experiment [4] (at 50.0 µM), 71.4% (active). In addition, the growth inhibition in experiment [5] (setting [7]) was -23%; in experiment [5] (setting [8]), 70% (active); in experiment [5] (at 50.0 µM), 65.9%; in experiment [6] (setting [7]) it was 21%; in experiment [6] (setting [8]) it was 71% (active); in experiment [6] (at 50.0 µM) it was 50.8%.

Take `O=[N+]([O-])/C=C/c1ccc(Cl)cc1[N+](=O)[O-]`: the growth inhibition in experiment [1] (setting [7]) was 97% (active); in experiment [1] (setting [8]) it was 98% (active); in experiment [1] (at 50.0 µM), 99.2% (active); in experiment [2] (setting [7]), 98% (active); in experiment [2] (setting [8]), 99% (active); in experiment [2] (at 50.0 µM), 99.6% (active). The growth inhibition in experiment [3] (setting [7]) was 99% (active); in experiment [3] (setting [8]), 99% (active); in experiment [3] (at 50.0 µM), 99.5% (active); in experiment [4] (setting [7]) it was 98% (active); in experiment [4] (setting [8]), 97% (active); in experiment [4] (at 50.0 µM), 99.3% (active). For the same molecule, the growth inhibition in experiment [5] (setting [7]) was 99% (active); in experiment [5] (setting [8]), 99% (active); in experiment [5] (at 50.0 µM) it was 99.4% (active); in experiment [6] (setting [7]), 96% (active); in experiment [6] (setting [8]), 99% (active); in experiment [6] (at 50.0 µM) it was 99.2% (active).

Regarding `O=C(Cc1c2ccccc2cc2c1ccc1ccccc12)N(CCCl)CCCl`, the growth inhibition in experiment [1] (setting [7]) is 61%; in experiment [1] (setting [8]), 94% (active); in experiment [1] (at 50.0 µM), 98.8% (active); in experiment [2] (setting [7]) it was 15%; in experiment [2] (setting [8]), 97% (active); in experiment [2] (at 50.0 µM) it was 99.3% (active). Further, the growth inhibition in experiment [3] (setting [7]) was 80% (active); in experiment [3] (setting [8]) it was 98% (active); in experiment [3] (at 50.0 µM), 99.2% (active); in experiment [4] (setting [7]), 5%; in experiment [4] (setting [8]), 95% (active); in experiment [4] (at 50.0 µM), 94.3% (active). For the same molecule, the growth inhibition is 17% in experiment [5] (setting [7]); 97% (active) in experiment [5] (setting [8]); 98.3% (active) in experiment [5] (at 50.0 µM); 42% in experiment [6] (setting [7]); 96% (active) in experiment [6] (setting [8]); 99% (active) in experiment [6] (at 50.0 µM).
